Screens deposited in PubChem BioAssay by National Center for Advancing Translational Sciences (NCATS).
Nrf2 inh: Nrf2 qHTS screen for inhibitors | 360,000 tested, 2.1% active | A549 ARE-Fluc reporter, luciferase luminescence, 18-24 h | Potency, µM (highest dose often 46 µM), usual class: inhibitors; further: nearly all actives have a fitted effect of over 60% in size
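A549 ARE_Fluc cells, 5000/well, 5% FBS OPTI-MEM; compounds in dose-response, 18-24 h at 37 °C/5% CO2; CellTiter-Fluor viability read (Ex 405/Em 525), then BugLite luciferase luminescence = Nrf2 activity.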
ATXN2 expr inh: Primary qHTS for Inhibitors of ATXN expression; 360,000 tested, 0.72% active; HEK-293 ATXN2-luciferase reporter, luminescence, 24 h; AID 1745845, 2022; Potency, µM (highest dose often 57 µM), usual class: inhibitors; further: nearly all actives have a fitted effect of over 55% in size
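qHTS (up to 57 uM final) was run with 24 h compound exposure of reporter cells at 37 °C. Each well was multiplexed: SteadyGlo luminescence measured ATXN2-luciferase expression after a fluorogenic Gly-Phe-AFC viability readout (25 uM final).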
Nrf2 activator: qHTS of Nrf2 Activators | AREc32 ARE-luciferase reporter (MCF7-derived line), luminescence, 24 h | Potency, µM (highest dose often 46.1 µM), hits mostly activators | 410,000 tested, 0.31% active; further: nearly all actives have a fitted effect of over 65% in size
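AREc32 cells carrying an ARE-driven firefly luciferase reporter were seeded at 1000 cells/well in OPTI-MEM with 5% FBS, then exposed to compound for 24 hr at 37 deg C. Luminescence was read with Steady-Glo after 30 min at RT.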
A549 tox: Nrf2 qHTS screen for inhibitors: counterscreen for cytotoxicity. AID 504648, 2011. 390,000 tested, 0.16% active. Potency, µM (top dose mostly 46 µM), most hits filed as inhibitors. A549 ARE-Fluc cells, CellTiter-Fluor viability, 18-24 h
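A549 ARE-Fluc cells in 5% FBS OPTI-MEM, 5000 cells/well, rested 2 h then exposed to compounds in concentration-response for 18-24 h at 37 °C. Viability by CellTiter-Fluor fluorescence (Ex 405/Em 525) after 30 min; luciferase luminescence (BugLite, 15 min, RT) read afterwards.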
S2 tox: Viability Counterscreen for Primary qHTS for Inhibitors of ATXN expression; AID 651635, 2014; 400,000 tested, 0.49% active; S2 cells (HEK-293 line with an ATXN2-luciferase reporter) viability, CellTiter-Fluor protease fluorescence, 24 h; Potency, µM (top dose mostly 56.7 µM), hits mostly cytotoxic; further: nearly all actives have a fitted effect of over 40% in size
Of the large screens only hits and unclear results are named; the others gave an inactive call. The list is not random: actives were taken first. Their share in the collection is about 2.9%. The call rests on the fitted dose curve; in most records, active means well fitted curve in the direction sought with a large enough effect; inconclusive means small, poorly fitted or top-dose-only effect, or another doubt; inactive means no such curve, though single readings can be large; an effect the other way counts as inactive or inconclusive.

CCN(CC)c1ccc(N=Nc2nn(C)c(C)c2[N+](=O)[O-])cc1	Nrf2 inh inconclusive, A549 tox 21µM, S2 tox 13µM
Cc1ccc(NC(=O)c2ccc(-n3cncn3)c([N+](=O)[O-])c2)cc1	none (no result: ATXN2 expr inh, S2 tox)
O=C(c1ccc2ccccc2c1)C1CCCN(S(=O)(=O)c2cccnc2)C1 (stereo unspecified)	Nrf2 inh 20.6µM
CC1CCCCC1NC(=O)/C(C#N)=C/c1ccc(OCC(N)=O)cc1 (stereo unspecified)	none
CC(c1nc2ccccc2[nH]1)N(C(=O)Cc1csc2ccccc12)c1cccnc1 (stereo unspecified)	none (no result: Nrf2 inh, A549 tox)
CC(Oc1ccccc1)C(=O)Nc1cccc([N+](=O)[O-])c1 (stereo unspecified)	Nrf2 inh inconclusive
CCCNC(=O)c1cc(S(=O)(=O)N2CCc3ccccc32)cn1C	Nrf2 inh 11.6µM
O=C(CC(Nc1ccc(F)cc1)C(=O)O)c1ccccc1 (stereo unspecified)	Nrf2 inh inconclusive, Nrf2 activator 20µM
CCOc1ccc(Cl)cc1S(=O)(=O)n1nnc2ccccc21	none
CN(Cc1ccccc1)S(=O)(=O)c1ccc(NC(=O)c2cc(=O)c3ccccc3o2)cc1	Nrf2 inh inconclusive, S2 tox inconclusive
COc1ccc(-c2c(C#N)c(SCC(=O)Nc3ccc(Br)cc3)nc(C)c2C(=O)Nc2ccccc2)cc1	S2 tox inconclusive
Cc1ccc2nc3sc(C(=O)N4CCOCC4)c(N)c3cc2c1	Nrf2 inh inconclusive, ATXN2 expr inh 2.5µM
COc1ccc(CCNC(=O)CCc2c(C)nc3cc(-c4cccc(F)c4)nn3c2C)cc1OC	none
CCOC(=O)N1CCN(c2c(NCc3ccccc3Cl)c(=O)c2=O)CC1	none (no result: ATXN2 expr inh)
Cc1cccc(NC(=O)Cn2c(=O)n(CCCCCC(=O)NCc3ccccc3)c(=O)c3sccc32)c1	Nrf2 inh inconclusive, ATXN2 expr inh inconclusive, S2 tox 22.4µM
CCC(C)NS(=O)(=O)c1ccc(S(=O)(=O)N(CC(=O)Nc2ccccc2)Cc2ccco2)cc1 (stereo unspecified)	Nrf2 inh 13µM
Cc1ccc(/C=C2\Sc3ccccc3C2=O)s1	Nrf2 activator 11µM, S2 tox inconclusive
CC(=O)Cc1nsc(Nc2ccc(C)cc2)n1	Nrf2 inh inconclusive
CC(C)(C)c1ccc(CC(=O)N2CCC2(C)C(=O)NS(=O)(=O)c2ccccc2)cc1 (stereo unspecified)	none (no result: Nrf2 inh, A549 tox)
COC(=O)c1ccc(COc2ccccc2/C=C/C(=O)c2ccc(OCC(=O)O)cc2)cc1	Nrf2 activator 17.8µM
Cc1cccc(CS(=O)(=O)c2ncc(Cl)c(C(=O)Nc3nc4ccc(F)cc4s3)n2)c1	A549 tox inconclusive
O=C(NCCc1csc(-c2ccc(F)cc2)n1)c1cccc(F)c1	ATXN2 expr inh 28.2µM, S2 tox inconclusive (no result: Nrf2 inh)
CC1CCCN(C(=O)c2ccc3c(=O)n4nc(Nc5ccccc5)sc4nc3c2)C1 (stereo unspecified)	none (no result: Nrf2 inh, ATXN2 expr inh, A549 tox)
COc1cc(=O)n2c(c1C(=O)NCc1ccco1)CCN(Cc1cc3ccccc3[nH]1)CC2	none (no result: Nrf2 inh, ATXN2 expr inh, Nrf2 activator, A549 tox)
O=C(Nc1ccc(Cl)cc1)/C(=C/c1cccc(O)c1)c1nc2ccccc2s1	Nrf2 inh inconclusive, ATXN2 expr inh 8.91µM, Nrf2 activator inconclusive, A549 tox inconclusive (no result: S2 tox)
CC1=Nc2cc(C(=O)NCCCOC(C)C)ccc2Sc2ccc(C)cc21	Nrf2 inh 23µM
CCc1ccccc1Nc1nc2ccccc2[nH]1	Nrf2 inh 14.6µM (no result: ATXN2 expr inh)
COc1ccc(C(=O)c2ccccc2)c(O)c1	none
O=C(CSCC(=O)Nc1nc(-c2ccc3c(c2)OCO3)cs1)Nc1nccs1	Nrf2 inh 21µM
COc1cccc(N2CCN(CC(=O)Nc3ccccc3C(=O)NCCc3ccccc3)CC2)c1	Nrf2 inh inconclusive, ATXN2 expr inh inconclusive
O=c1[nH]c2cc([N+](=O)[O-])c(NCCO)c([N+](=O)[O-])c2[nH]1	A549 tox 13µM, S2 tox inconclusive
CCN1CCN(c2nc(SC)nc3sc4c(c23)CC(C)(C)OC4)CC1	none
CC1CCCN(C(=O)N2c3ccccc3Sc3ccccc32)C1 (stereo unspecified)	Nrf2 inh 16µM, A549 tox inconclusive
CCCCc1c(-c2ccccc2OC)ncn1Cc1ccc(-c2ccccc2)cc1	ATXN2 expr inh 25µM (no result: Nrf2 inh, A549 tox, S2 tox)
Cc1[nH]c(=O)c(C(=O)/C=C/c2ccccc2F)c2c1CCCC2	ATXN2 expr inh 8.9µM, Nrf2 activator inconclusive, A549 tox inconclusive, S2 tox 28µM (no result: Nrf2 inh)
